Test results published in PubChem BioAssay (Tox21).
The source made the active and inactive calls. Entries that show only a call come without a potency. Calls come from the whole dose curve; as a rule, active = well fitted curve in the direction sought with a large enough effect in the repeat runs; inconclusive = weak or mixed curves; inactive = flat fitted curve, though single readings scatter.

Test: qHTS assay to test for compound auto fluorescence at 535 nm (green) in HEK293 cells (AID 720680)
Conditions: green autofluorescence 485/535 nm; series mostly up to 91.3 µM
Excerpt: U.S. Tox21 Program National Center for Advancing Translational Sciences [NCATS] NIH Chemical Genomics Center [NCGC] U.S. Environmental Protection Agency [EPA] National Institutes of Environmental Health Sciences [NIEHS] National Toxicology Program [NTP] U.S. Food and Drug Administration [FDA] Tox21 Assay Overview: Compound auto fluorescence often interferes with screening of the compound library against various biological targets and signaling pathways. Some of these compounds may have fluorophoric properties. Such properties may interfere with the assay outputs resulting in false positives and/or negatives. To decrease such complications and ensure the compound activities are relevant in terms of biological response, the Tox21 10K compound library was screened for auto fluorescence. From the fluorophores used as reporter signals in our screening assays, the auto fluorescence equivalencies of compounds against three fluorophores have been evaluated: Triamterene, Fluorescein and Rose Bengal sodium for blue, green and red fluorescence, respectively. The fluorescence intensities were measured using Excitation/Emission wavelengths at 405/460nm, 485/535nm and 540/590nm for blue, green and red labels, respectively. This assay includes the green fluorescence data.
Tox21 Assay Protocol Summary: 2,000 HEK293 cells in 5 uL of culture medium containing 10% dialyzed FBS per well were dispensed into black wall/clear bottom 1536-well plates using a Multidrop Combi Dispenser (Thermo Scientific). The assay plates were incubated for 4-5 hr at 37C to allow cell attachment to the well bottom, followed by the transfer of 23 nL compound or DMSO vehicle by a pintool work station (Kalypsys, San Diego, CA). After the assay plates were incubated overnight at 37C and 5% CO2, fluorescence intensities in the assay plates were measured by an Envision (PerkinElmer, Shelton, CT) plate reader using three labels for measuring blue, green and red fluorescence at […] 460, 535 and 590nm respectively.

**Q.** Which Potency does the source give for Oc1c(Cl)cc(Cl)cc1Sc1cc(Cl)cc(Cl)c1O here?
**A.** The Potency was “inactive”.

**Q.** Which Potency does the source give for COc1cc(C(=S)N2CCOCC2)ccc1O here?
**A.** Its Potency is “inactive”.

**Q.** For CC(C)CCCCCCc1ccc(O)cc1, which Potency is on record?
**A.** The Potency was “inactive”.

**Q.** For CCc1cc(C(C)(C)C)c(O)c(C(C)(C)C)c1, which Potency is on record?
**A.** The Potency was “inactive”.

**Q.** With CCN(CC)CCOc1ccc(/C(=C(\Cl)c2ccccc2)c2ccccc2)cc1 as the compound, how does the Potency read?
**A.** The Potency was “inactive”.

**Q.** For CC(C)(c1ccccc1)c1ccc(Nc2ccc(C(C)(C)c3ccccc3)cc2)cc1, which Potency is on record?
**A.** Its Potency is “inactive”.

**Q.** Which Potency does the source give for CCCCCC(=O)O[C@]1(C(C)=O)CC[C@H]2[C@@H]3CCC4=CC(=O)CC[C@]4(C)[C@H]3CC[C@@]21C here?
**A.** Its Potency is “inactive”.

**Q.** Which Potency does the source give for Nc1ccc2cc3ccccc3cc2c1 here?
**A.** The Potency was “inactive”.

**Q.** With c1ccc2c(c1)-c1cccc3c1c-2cc1ccccc13 as the compound, how does the Potency read?
**A.** Its Potency is “inactive”.

**Q.** For O=C(O)c1cccc(C(=O)O)c1, which Potency is on record?
**A.** Its Potency is “inactive”.

**Q.** With Cc1ccc(S(=O)(=O)Oc2ccc(N=Nc3ccc(-c4ccc(N=Nc5c(O)ccc6cc(S(=O)(=O)O)cc(S(=O)(=O)O)c56)c(C)c4)cc3C)cc2)cc1 as the compound, how does the Potency read?
**A.** The Potency was “inactive”.

**Q.** Which Potency does the source give for O=C(Cl)c1cccc(C(=O)Cl)c1 here?
**A.** Its Potency is “inactive”.

**Q.** With CNCCC(Oc1ccc(C(F)(F)F)cc1)c1ccccc1 (stereo not given) as the compound, how does the Potency read?
**A.** The Potency was “inactive”.

**Q.** With CCOc1ccccc1C(N)=O as the compound, how does the Potency read?
**A.** Its Potency is “inactive”.

**Q.** For Cc1cccc([N+](=O)[O-])c1C(=O)O, which Potency is on record?
**A.** The Potency was “inactive”.

**Q.** With Nc1cc(Cl)c(-c2cc(Cl)c(N)cc2Cl)cc1Cl as the compound, how does the Potency read?
**A.** The Potency was “inactive”.

**Q.** For CN(C)c1ccc2nc3ccc(=[N+](C)C)cc-3sc2c1, which Potency is on record?
**A.** Its Potency is “inactive”.

**Q.** Which Potency does the source give for Cc1cccc(O)c1C here?
**A.** Its Potency is “inactive”.

**Q.** For CCC(C)(C)C(=O)O[C@H]1C[C@@H](C)C=C2C=C[C@H](C)[C@H](CC[C@@H]3C[C@@H](O)CC(=O)O3)[C@H]21, which Potency is on record?
**A.** Its Potency is “inactive”.

**Q.** With CCCN[C@H]1CCc2nc(N)sc2C1 as the compound, how does the Potency read?
**A.** Its Potency is “inactive”.

**Q.** For CC(C)CCOCc1ccccc1, which Potency is on record?
**A.** Its Potency is “inactive”.

**Q.** With NC(Cc1ccc(Cl)cc1)C(=O)O (stereo not given) as the compound, how does the Potency read?
**A.** Its Potency is “inactive”.

**Q.** For COc1ccc(CCN2CCC(Nc3nc4ccccc4n3Cc3ccc(F)cc3)CC2)cc1, which Potency is on record?
**A.** The Potency was “inactive”.

**Q.** With O=C1Nc2ccccc2C1(c1ccc(O)cc1)c1ccc(O)cc1 as the compound, how does the Potency read?
**A.** The Potency was “inactive”.

**Q.** With CC(=O)Nc1ccc(C(=O)CCl)cc1 as the compound, how does the Potency read?
**A.** Its Potency is “inactive”.

**Q.** For NCCCCCC(=O)O, which fluorescence, % of fluorescein is on record?
**A.** Its fluorescence, % of fluorescein is -0.0215% [at 18.6 µM] (inactive).

**Q.** Which Potency does the source give for C=C(C)C(=O)O here?
**A.** The Potency was “inactive”.

**Q.** Which Potency does the source give for Oc1ccc(Cl)cc1Cc1cc(Cl)ccc1O here?
**A.** Its Potency is “inactive”.

**Q.** For CCN(CC)c1ccc2c(C)cc(=O)oc2c1, which Potency is on record?
**A.** Its Potency is “inactive”.

**Q.** With c1ccc2cc3c(ccc4ccccc43)cc2c1 as the compound, how does the Potency read?
**A.** The Potency was “inactive”.

**Q.** With O as the compound, how does the Potency read?
**A.** Its Potency is “inactive”.

**Q.** For CCn1cc(C(=O)O)c(=O)c2cc(F)c(N3CCNC(C)C3)c(F)c21 (stereo not given), which Potency is on record?
**A.** The Potency was “inactive”.

**Q.** For COc1ccc(COC(C)=O)cc1, which Potency is on record?
**A.** The Potency was “inactive”.

**Q.** Which Potency does the source give for Cc1cc(Cc2cc(C)cc(C(C)(C)C)c2O)c(O)c(C(C)(C)C)c1 here?
**A.** Its Potency is “inactive”.

**Q.** Which Potency does the source give for CC(=O)CC(=O)Nc1ccc2[nH]c(=O)[nH]c2c1 here?
**A.** Its Potency is “inactive”.

**Q.** For BrC1CCC(Br)C(Br)CCC(Br)C(Br)CCC1Br (stereo not given), which Potency is on record?
**A.** Its Potency is “inactive”.

**Q.** For C=C(C)C1CC=C(C)C(OC(C)=O)C1 (stereo not given), which Potency is on record?
**A.** Its Potency is “inactive”.

**Q.** Which Potency does the source give for C/C=C/c1ccc(OCC)c(O)c1 here?
**A.** Its Potency is “inactive”.

**Q.** Which Potency does the source give for c1cc(C(c2ccc(OCC3CO3)cc2)C(c2ccc(OCC3CO3)cc2)c2ccc(OCC3CO3)cc2)ccc1OCC1CO1 (stereo not given) here?
**A.** The Potency was “inactive”.

**Q.** For CC(C)(C)NC(=O)[C@@H]1CN(Cc2cccnc2)CCN1C[C@@H](O)C[C@@H](Cc1ccccc1)C(=O)N[C@H]1c2ccccc2C[C@H]1O, which Potency is on record?
**A.** The Potency was “inactive”.
